Results as given in paper PMC7862700, “An all-to-all approach to the identification of sequence-specific readers for epigenetic DNA modifications on cytosine”.

Tests used:
Experiment in all cases: DAPPL (digital affinity profiling via proximity ligation, sequencing); 10 mM Tris-HCl pH 7.5, 50 mM NaCl, 1 mM DTT, 4% glycerol, room temperature, 30 min; GST-TFs on glutathione beads, 16-mer random dsDNA library, 0.1% formaldehyde crosslink after washing; high values mean tight binding
[1] = biological target: T1, FEV (Homo sapiens, UniProt Q99581 1-238); details: protein: recombinant; tags: N-terminal GST; dsDNA, one strand shown
T1 sequence: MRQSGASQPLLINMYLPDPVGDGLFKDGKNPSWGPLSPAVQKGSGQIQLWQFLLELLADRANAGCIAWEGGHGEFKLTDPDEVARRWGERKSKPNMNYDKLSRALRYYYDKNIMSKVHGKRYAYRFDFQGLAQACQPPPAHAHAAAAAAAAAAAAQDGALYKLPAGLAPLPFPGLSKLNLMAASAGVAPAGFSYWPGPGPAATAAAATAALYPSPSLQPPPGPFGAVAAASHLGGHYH
Outline: (§1)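 The binding signal reported is, for every hexamer, its read frequency for a factor over its read frequency for the tag-only sample. Reads came from pools of yeast-expressed, GST-fused human transcription factors on glutathione beads, barcoded with DNA and mixed with that sample, which were incubated with 200 nmole of a random double-stranded 16-mer DNA library in Tris/NaCl/DTT/glycerol buffer at room temperature for 30 min. After washing, the pools were crosslinked with 0.1% formaldehyde, proximity-ligated with BsaI/T4 ligase for 1 h at 37 °C, PCR-amplified and sequenced on an Illumina NextSeq500.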

[2] = biological target: ETV5 (Homo sapiens, UniProt P41161 1-510); details: protein: recombinant; tags: N-terminal GST; dsDNA, one strand shown
Outline: as §1

[3] = biological target: HSF1 (Homo sapiens, UniProt Q00613 1-529); details: protein: recombinant; tags: N-terminal GST; chain copies: 3; dsDNA, one strand shown
Outline: as §1

[4] = biological target: T2, SPIC (Homo sapiens, UniProt Q8N5J4 1-248); details: protein: recombinant; tags: N-terminal GST; dsDNA, one strand shown
T2 sequence: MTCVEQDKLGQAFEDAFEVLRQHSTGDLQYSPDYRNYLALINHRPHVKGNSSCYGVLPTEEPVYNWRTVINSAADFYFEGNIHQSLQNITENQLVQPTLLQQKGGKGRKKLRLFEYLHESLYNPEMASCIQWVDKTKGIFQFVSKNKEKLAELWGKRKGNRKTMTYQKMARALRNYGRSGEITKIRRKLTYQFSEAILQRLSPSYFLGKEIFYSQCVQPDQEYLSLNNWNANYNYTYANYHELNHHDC
Outline: as §1

[5] = biological target: ELF4 (Homo sapiens, UniProt Q99607 1-663); details: protein: recombinant; tags: N-terminal GST; dsDNA, one strand shown
Outline: as §1

[6] = biological target: T3, ELK4 (Homo sapiens, UniProt P28324-2 1-405); details: protein: recombinant; tags: N-terminal GST; dsDNA, one strand shown
T3 sequence: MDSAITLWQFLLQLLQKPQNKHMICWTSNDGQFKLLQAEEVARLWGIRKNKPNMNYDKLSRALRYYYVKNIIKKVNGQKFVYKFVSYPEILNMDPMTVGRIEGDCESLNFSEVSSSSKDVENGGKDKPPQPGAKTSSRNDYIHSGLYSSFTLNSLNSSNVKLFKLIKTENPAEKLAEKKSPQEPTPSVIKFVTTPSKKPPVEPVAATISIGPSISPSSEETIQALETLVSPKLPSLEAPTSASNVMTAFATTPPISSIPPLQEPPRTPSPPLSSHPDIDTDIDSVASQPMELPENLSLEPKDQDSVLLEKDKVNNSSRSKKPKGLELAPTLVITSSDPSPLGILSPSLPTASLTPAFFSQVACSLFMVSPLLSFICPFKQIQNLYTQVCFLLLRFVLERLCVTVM
Outline: as §1

[7] = biological target: T4, ETV2 (Homo sapiens, UniProt O00321 1-342); details: protein: recombinant; tags: N-terminal GST; dsDNA, one strand shown
T4 sequence: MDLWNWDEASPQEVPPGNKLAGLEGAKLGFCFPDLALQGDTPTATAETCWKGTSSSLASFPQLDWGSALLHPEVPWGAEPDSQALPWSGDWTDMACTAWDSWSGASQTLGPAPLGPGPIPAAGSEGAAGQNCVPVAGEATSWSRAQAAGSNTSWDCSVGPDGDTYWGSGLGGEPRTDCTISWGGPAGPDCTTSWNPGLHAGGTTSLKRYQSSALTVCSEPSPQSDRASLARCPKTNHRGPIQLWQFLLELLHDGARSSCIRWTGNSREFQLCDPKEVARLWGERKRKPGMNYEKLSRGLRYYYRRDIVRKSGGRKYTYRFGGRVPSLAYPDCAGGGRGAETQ
Outline: as §1

[8] = biological target: T5, ELF3 (Homo sapiens, UniProt P78545 1-371); details: protein: recombinant; tags: N-terminal GST; dsDNA, one strand shown
T5 sequence: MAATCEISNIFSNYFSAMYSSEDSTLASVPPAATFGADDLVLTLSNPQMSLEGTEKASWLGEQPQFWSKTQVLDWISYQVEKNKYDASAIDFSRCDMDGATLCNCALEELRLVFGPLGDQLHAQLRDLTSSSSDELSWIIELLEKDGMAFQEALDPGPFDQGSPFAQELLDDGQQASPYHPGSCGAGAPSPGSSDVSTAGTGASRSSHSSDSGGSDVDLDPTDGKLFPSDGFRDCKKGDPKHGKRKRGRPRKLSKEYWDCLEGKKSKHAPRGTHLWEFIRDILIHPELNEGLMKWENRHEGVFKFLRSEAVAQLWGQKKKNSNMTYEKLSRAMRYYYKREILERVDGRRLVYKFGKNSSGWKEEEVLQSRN
Outline: as §1

[9] = biological target: CRX (Homo sapiens, UniProt O43186 1-299); details: protein: recombinant; tags: N-terminal GST; dsDNA, one strand shown
Outline: as §1

[10] = biological target: ETV1 (Homo sapiens, UniProt P50549 1-477); details: protein: recombinant; tags: N-terminal GST; dsDNA, one strand shown
Outline: as §1

[11] = biological target: T6, ERF (Homo sapiens, UniProt P50548 1-548); details: protein: recombinant; tags: N-terminal GST; dsDNA, one strand shown
T6 sequence: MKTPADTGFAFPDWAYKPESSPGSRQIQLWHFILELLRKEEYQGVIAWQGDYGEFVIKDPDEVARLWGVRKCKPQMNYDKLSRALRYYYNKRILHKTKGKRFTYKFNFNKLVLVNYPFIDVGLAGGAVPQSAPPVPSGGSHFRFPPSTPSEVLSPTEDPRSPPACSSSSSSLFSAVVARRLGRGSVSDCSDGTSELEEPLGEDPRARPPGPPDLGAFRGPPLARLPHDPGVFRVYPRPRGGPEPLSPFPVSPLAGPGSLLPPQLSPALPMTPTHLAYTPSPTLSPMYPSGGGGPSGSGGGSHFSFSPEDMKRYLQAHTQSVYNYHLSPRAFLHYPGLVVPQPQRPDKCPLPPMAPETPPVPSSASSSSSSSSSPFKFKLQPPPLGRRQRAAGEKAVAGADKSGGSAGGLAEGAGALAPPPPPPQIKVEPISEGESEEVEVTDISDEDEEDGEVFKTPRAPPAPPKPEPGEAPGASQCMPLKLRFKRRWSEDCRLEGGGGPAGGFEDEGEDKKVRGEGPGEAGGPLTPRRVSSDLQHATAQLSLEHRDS
Outline: as §1

[12] = biological target: T7, ETV3L (Homo sapiens, UniProt Q6ZN32 1-361); details: protein: recombinant; tags: N-terminal GST; dsDNA, one strand shown
T7 sequence: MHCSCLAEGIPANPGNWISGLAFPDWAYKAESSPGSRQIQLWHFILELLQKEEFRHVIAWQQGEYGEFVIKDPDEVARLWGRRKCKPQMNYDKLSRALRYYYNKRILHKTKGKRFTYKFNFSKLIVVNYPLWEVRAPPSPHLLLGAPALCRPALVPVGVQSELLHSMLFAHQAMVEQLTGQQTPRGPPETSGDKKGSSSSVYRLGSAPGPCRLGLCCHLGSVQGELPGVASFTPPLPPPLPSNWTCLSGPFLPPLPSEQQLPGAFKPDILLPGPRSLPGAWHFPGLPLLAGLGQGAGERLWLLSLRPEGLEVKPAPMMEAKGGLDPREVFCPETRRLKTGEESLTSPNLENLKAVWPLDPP
Outline: as §1

[13] = biological target: T8, ETS2 (Homo sapiens, UniProt P15036 1-469); details: protein: recombinant; tags: N-terminal GST; dsDNA, one strand shown
T8 sequence: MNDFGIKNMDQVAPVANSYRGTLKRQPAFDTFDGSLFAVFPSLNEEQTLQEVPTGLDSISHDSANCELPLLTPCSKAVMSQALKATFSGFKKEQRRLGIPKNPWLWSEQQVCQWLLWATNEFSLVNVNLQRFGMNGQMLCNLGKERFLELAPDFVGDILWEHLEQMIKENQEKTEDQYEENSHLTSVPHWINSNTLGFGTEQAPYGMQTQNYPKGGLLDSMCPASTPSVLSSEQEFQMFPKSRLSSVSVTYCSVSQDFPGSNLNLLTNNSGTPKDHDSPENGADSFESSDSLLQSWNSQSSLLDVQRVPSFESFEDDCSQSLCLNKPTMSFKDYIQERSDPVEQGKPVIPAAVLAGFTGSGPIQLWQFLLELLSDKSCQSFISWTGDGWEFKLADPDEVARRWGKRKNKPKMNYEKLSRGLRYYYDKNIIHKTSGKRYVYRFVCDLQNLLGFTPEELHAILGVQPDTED
Outline: as §1

[14] = biological target: T9, SPDEF (Homo sapiens, UniProt O95238 1-335); details: protein: recombinant; tags: N-terminal GST; dsDNA, one strand shown
T9 sequence: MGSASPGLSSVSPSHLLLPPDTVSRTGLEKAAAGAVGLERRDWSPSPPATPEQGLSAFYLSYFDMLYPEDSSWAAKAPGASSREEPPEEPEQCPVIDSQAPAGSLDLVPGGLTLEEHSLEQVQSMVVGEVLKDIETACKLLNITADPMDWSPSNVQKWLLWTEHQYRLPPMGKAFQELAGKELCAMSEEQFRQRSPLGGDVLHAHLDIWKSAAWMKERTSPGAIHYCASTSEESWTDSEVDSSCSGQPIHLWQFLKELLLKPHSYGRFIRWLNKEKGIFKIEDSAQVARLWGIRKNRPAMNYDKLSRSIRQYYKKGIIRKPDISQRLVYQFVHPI
Outline: as §1

[15] = biological target: T10, ETV7 (Homo sapiens, UniProt Q9Y603 1-341); details: protein: recombinant; tags: N-terminal GST; dsDNA, one strand shown
T10 sequence: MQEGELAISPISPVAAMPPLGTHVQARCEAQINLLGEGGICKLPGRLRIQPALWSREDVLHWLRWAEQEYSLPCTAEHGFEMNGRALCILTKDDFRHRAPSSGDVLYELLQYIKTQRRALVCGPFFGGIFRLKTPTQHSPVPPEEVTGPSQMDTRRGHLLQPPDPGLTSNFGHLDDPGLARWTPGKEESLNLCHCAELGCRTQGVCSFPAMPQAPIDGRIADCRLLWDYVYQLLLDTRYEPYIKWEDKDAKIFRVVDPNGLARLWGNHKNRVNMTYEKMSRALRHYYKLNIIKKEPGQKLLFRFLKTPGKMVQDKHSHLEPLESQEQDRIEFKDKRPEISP
Outline: as §1

[16] = biological target: T11, ELF5 (Homo sapiens, UniProt Q9UKW6-2 1-255); details: protein: recombinant; tags: N-terminal GST; dsDNA, one strand shown
T11 sequence: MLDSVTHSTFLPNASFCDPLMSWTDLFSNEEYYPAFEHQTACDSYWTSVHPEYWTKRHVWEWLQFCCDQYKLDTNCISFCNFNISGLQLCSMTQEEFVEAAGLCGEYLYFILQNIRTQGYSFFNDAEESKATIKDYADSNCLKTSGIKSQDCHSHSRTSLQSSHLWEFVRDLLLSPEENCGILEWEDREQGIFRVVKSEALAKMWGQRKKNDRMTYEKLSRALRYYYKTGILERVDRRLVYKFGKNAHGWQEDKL
Outline: as §1

[17] = biological target: T12, ETV3 (Homo sapiens, UniProt P41162-2 1-143); details: protein: recombinant; tags: N-terminal GST; dsDNA, one strand shown
T12 sequence: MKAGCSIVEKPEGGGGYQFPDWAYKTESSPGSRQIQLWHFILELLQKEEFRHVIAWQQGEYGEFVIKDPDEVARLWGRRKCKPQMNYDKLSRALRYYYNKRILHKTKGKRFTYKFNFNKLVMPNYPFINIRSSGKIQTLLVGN
Outline: as §1

[18] = biological target: ETV6 (Homo sapiens, UniProt P41212 1-452); details: protein: recombinant; tags: N-terminal GST; dsDNA, one strand shown
Outline: as §1

Sequence of ETV5 (P41161 whole entry): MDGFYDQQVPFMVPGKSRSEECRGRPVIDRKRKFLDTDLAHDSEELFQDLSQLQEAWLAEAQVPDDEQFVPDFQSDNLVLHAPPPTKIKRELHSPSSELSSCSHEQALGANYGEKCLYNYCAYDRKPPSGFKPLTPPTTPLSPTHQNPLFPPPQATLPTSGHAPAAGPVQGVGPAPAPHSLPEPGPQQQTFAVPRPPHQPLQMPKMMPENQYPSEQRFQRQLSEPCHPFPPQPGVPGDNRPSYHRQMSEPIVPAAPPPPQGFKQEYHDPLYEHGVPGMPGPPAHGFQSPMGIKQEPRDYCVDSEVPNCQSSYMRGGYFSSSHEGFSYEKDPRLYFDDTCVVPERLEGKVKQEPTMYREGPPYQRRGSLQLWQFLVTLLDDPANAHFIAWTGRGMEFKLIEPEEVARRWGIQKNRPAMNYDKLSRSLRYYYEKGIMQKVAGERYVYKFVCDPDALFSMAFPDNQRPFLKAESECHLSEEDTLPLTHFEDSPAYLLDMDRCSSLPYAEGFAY
Sequence of HSF1 (Q00613 whole entry): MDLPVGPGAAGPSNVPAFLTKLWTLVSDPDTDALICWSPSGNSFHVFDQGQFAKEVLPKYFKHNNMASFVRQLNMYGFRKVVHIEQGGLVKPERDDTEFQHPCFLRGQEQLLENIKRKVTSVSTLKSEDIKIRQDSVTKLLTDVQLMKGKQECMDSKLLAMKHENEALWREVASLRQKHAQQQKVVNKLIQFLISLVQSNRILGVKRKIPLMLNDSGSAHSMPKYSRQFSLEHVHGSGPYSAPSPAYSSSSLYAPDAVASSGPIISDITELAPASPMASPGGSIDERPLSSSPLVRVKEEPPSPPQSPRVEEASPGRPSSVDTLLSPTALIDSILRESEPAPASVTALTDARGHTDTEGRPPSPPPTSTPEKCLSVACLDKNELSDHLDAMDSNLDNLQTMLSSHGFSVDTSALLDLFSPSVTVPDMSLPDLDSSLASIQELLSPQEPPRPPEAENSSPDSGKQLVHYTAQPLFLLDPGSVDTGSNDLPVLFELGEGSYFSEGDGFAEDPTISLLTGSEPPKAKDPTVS
Sequence of ETV1 (P50549 whole entry): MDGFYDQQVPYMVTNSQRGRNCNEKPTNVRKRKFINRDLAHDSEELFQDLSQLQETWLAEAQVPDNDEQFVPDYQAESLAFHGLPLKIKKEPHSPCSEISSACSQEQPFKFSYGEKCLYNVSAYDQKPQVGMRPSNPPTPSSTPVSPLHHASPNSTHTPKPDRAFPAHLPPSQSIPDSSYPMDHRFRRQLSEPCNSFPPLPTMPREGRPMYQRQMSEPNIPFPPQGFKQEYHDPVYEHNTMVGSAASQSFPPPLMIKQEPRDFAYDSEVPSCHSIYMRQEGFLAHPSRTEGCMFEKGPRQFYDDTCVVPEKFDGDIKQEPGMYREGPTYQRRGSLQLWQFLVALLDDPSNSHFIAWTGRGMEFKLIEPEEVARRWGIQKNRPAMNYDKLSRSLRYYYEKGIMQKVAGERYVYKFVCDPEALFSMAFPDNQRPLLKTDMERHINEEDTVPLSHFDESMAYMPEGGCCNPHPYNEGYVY
Sequence of ETV6 (P41212 whole entry): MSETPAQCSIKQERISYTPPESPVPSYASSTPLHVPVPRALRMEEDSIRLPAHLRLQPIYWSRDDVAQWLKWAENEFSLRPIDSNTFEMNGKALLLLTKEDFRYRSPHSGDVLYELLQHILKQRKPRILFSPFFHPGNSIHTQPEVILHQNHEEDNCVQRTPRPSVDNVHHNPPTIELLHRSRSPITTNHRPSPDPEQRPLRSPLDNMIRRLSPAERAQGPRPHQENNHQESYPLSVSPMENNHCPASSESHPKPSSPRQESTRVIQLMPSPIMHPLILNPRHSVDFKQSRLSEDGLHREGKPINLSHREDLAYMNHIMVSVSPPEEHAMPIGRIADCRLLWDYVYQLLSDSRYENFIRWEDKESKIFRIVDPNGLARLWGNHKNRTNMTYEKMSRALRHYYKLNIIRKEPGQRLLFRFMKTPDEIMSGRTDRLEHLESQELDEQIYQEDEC
Sequence of CRX (O43186 whole entry): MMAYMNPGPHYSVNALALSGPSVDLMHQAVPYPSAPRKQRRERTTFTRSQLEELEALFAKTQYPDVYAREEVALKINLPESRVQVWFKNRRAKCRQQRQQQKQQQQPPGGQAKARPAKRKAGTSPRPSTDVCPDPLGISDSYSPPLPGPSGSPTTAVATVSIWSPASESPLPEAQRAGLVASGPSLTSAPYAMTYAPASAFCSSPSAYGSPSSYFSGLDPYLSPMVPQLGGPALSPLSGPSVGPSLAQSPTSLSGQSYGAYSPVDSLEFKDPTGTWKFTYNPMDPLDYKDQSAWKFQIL
Sequence of ELF4 (Q99607 whole entry): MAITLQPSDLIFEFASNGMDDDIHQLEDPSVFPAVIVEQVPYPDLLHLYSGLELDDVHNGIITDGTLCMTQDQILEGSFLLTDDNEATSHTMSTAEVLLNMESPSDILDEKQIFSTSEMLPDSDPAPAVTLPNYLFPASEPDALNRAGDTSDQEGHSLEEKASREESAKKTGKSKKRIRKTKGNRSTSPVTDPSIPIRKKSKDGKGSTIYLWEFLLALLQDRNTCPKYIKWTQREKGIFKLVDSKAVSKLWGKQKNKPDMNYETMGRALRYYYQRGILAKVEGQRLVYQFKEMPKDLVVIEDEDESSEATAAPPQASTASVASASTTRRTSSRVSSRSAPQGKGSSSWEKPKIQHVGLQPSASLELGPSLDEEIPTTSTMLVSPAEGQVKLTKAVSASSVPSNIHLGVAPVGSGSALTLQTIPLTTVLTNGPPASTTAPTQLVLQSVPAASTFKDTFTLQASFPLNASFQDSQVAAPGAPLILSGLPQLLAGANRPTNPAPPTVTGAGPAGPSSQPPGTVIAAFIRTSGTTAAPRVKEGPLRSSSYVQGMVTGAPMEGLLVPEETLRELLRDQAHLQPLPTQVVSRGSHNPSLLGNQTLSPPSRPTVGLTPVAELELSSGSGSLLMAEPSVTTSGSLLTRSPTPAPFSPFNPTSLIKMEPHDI

## GTAAAT
[1]
  binding signal: 1.09 fold enrichment (6-mer frequency, TF over GST control)
[2]
  binding signal: 1.13 fold enrichment (6-mer frequency, TF over GST control)
[3]
  binding signal: 1.22 fold enrichment (6-mer frequency, TF over GST control)
[4]
  binding signal: 1.09 fold enrichment (6-mer frequency, TF over GST control)
[5]
  binding signal: 1.14 fold enrichment (6-mer frequency, TF over GST control)
[6]
  binding signal: 1.14 fold enrichment (6-mer frequency, TF over GST control)
[7]
  binding signal: 1.06 fold enrichment (6-mer frequency, TF over GST control)
[8]
  binding signal: 1.25 fold enrichment (6-mer frequency, TF over GST control)
[9]
  binding signal: 1.32 fold enrichment (6-mer frequency, TF over GST control)
[10]
  binding signal: 1.07 fold enrichment (6-mer frequency, TF over GST control)
[11]
  binding signal: 1.18 fold enrichment (6-mer frequency, TF over GST control)
[12]
  binding signal: 1.23 fold enrichment (6-mer frequency, TF over GST control)
[13]
  binding signal: 1.18 fold enrichment (6-mer frequency, TF over GST control)
[14]
  binding signal: 1.13 fold enrichment (6-mer frequency, TF over GST control)
[15]
  binding signal: 1.2 fold enrichment (6-mer frequency, TF over GST control)
[16]
  binding signal: 1.12 fold enrichment (6-mer frequency, TF over GST control)
[17]
  binding signal: 1.13 fold enrichment (6-mer frequency, TF over GST control)
[18]
  binding signal: 1.18 fold enrichment (6-mer frequency, TF over GST control)
